CHRM1 antagonist – human CHRM1 antagonism; inhibition, % at 3 µM; 1.3% of 360,000 active; AID 588852; CHO-K1 hM1, Fluo-8 calcium fluorescence, ACh EC80 antagonist;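 active means percent inhibition above its own plate's cutoff, namely the mean of that plate's compound wells plus 3 SD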;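 further: peak over basal fluorescence ratio during 140 s after agonist addition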
Target sequence (P11229 whole entry, looked up): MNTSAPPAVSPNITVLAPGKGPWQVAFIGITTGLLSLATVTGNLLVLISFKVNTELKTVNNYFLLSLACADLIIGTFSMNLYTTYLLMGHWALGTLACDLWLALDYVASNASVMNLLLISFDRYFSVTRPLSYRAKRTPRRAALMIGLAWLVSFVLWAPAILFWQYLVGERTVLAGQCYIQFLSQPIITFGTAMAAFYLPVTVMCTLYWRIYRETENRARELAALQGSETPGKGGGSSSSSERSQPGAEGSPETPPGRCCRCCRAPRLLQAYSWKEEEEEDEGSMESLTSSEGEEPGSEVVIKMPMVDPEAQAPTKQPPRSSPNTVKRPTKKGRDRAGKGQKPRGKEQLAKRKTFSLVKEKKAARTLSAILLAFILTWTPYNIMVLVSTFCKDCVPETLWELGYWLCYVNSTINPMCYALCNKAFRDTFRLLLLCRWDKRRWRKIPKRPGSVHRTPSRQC
CHO-K1 Ca antag – M1 antagonist counterscreen hit in parental CHO-K1 cells; ATP-induced calcium, Fluo-8 fluorescence; inhibition, % at 3 µM; 0.6% of 360,000 active;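 active means inhibition above a per-plate cutoff, the plate's mean sample inhibition plus 3 SD, cut at about 24% in these data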
M1 ag parental – nonselective activator or artifact in parental CHO-K1 cells; Fluo-8 calcium fluorescence; scaled to maximal ATP response, vehicle zero; activation, % at 3 µM; 0.48% of 360,000 active; AID 602248; in the data active means activation above about 15%;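 further: untransfected CHO-K1 host cells lacking M1 receptor as counterscreen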
M1 PAM – potentiates human M1 receptor response to acetylcholine | 0.088% of 360,000 active | activation, % at 3 µM | CHO-K1 hM1, Fluo-8 calcium fluorescence, ACh EC20; 0% = ACh EC20, 100% = maximal ACh | P11229 | AID 588819; in the data active means activation above about 19%, passing the limit was not always enough
M1 ag – human M1 muscarinic receptor agonism; 0.33% of 360,000 active; CHO-K1 hM1, Fluo-8 calcium fluorescence, agonist mode; 0% DMSO, 100% acetylcholine EC100; P11229; activation, % at 3 µM;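 active means activation above the run's mean compound activation plus 3 SD, cut at about 16% in these data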;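 further: peak over basal fluorescence ratio within a 140 s kinetic read after compound addition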
M1 PAM parental – M1 PAM counterscreen hit in parental CHO-K1 cells; ATP EC20, Fluo-8 calcium fluorescence; 0% at ATP EC20, 100% at ATP max; activation, % at 3 µM; 0.02% of 360,000 active; AID 602247;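 active means activation above the run cutoff, the mean activation of all test compounds plus 3 SD, cut at about 40% in these data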;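 further: peak over basal fluorescence ratio in a 140 s read after ATP addition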
A number is an active result; i = inactive; nt = no result given. This is a sample that favours compounds with a hit; in the whole collection about 2.3% have one here.

SMILES	CHRM1 antagonist	CHO-K1 Ca antag	M1 ag parental	M1 PAM	M1 ag	M1 PAM parental
CCOC(=O)CSc1nc2sc3c(c2c(=O)n1-c1ccc(OCC)cc1)CCN(C)C3	i	i	i	i	i	i
CCCCCCCCN1C(=O)[C@H](CC(=O)N2CCSCC2)C[C@@]2(C(=O)OC)CCCCC=C12	nt	i	i	nt	nt	i
COCCN(C(=O)CSc1nc2ccccc2c(=O)n1CC(C)C)c1c(N)n(Cc2ccccc2)c(=O)[nH]c1=O	i	i	19.9	i	i	i
CCOC(=O)c1cc(OCC)c2c(ccc3cc(OC)ccc32)n1	i	i	i	i	i	i
Cn1c(=O)[nH]c(=O)c2c1nc(SCC(=O)O)n2CCOc1ccccc1	55	i	i	i	i	i
C/C(=N\N1CCN(c2ccccc2)CC1)c1ccccc1O	i	i	i	i	i	i
CCOC(=O)C1CCCN(CCC(=O)Nc2ccc3c(c2)CCC3)C1 (stereo unspecified)	i	i	i	i	23	i
CCOC(=O)C1=CCN(S(=O)(=O)c2cccc(Cl)c2)C1c1cccc(C)c1 (stereo unspecified)	i	i	i	i	i	i
COc1ccc(-c2n[nH]nc2C2=CC(=O)CC(C)(C)C2)cc1	i	i	i	i	i	i
O=C(Nc1nc2ccccc2s1)C1c2ccccc2Oc2ccccc21	i	i	i	i	i	i
C[C@@H](NC(=O)[C@@H]1CCCN1C(=O)[C@@H]1CCCN1C(=O)c1cccs1)c1ccccc1	nt	i	i	nt	nt	i
CNC[C@H]1OCCCC[C@H](C)Oc2ccc(NC(=O)CCCN(C)C)cc2C(=O)N([C@H](C)CO)C[C@@H]1C	i	i	i	i	i	i
CCCCCCOC(=O)C[N+](C)(C)CCOC1CC2CCC1(C)C2(C)C (stereo unspecified)	i	i	i	i	i	i
O=C(Nc1cccc(/C=C/c2ccccn2)c1)c1ccc(-n2cncn2)cc1	31	i	i	i	i	i
CCS(=O)(=O)N1CCN(S(=O)(=O)c2ccc(Cl)s2)CC1	37	i	i	i	i	i
COCCN(C(=O)Cc1cccs1)C(C(=O)NCc1ccc(OC)cc1)c1ccc(C)cc1 (stereo unspecified)	i	i	i	i	i	i
Nc1cc(N)cc(C(=O)c2ccccc2)c1	i	i	i	i	i	i
CCN(CC)S(=O)(=O)c1cccc(NC(=O)CNc2cccc(S(=O)(=O)N3CCOCC3)c2)c1	33.4	i	i	i	i	i
CC(=O)c1ccc(NC(=O)CNC2CCCCC2)cc1	i	i	20	i	i	i
O=C(c1ccccc1Oc1ccc([N+](=O)[O-])cc1)N1CCOCC1	i	24.5	i	i	i	i
O=C1CC(c2ccc(F)cc2)Cc2nc(N3CCN(c4ccccc4)CC3)ncc21 (stereo unspecified)	i	40.2	i	i	i	i
COc1ccc(/C=N/NC(=O)c2nnn(-c3nonc3N)c2-c2cccs2)cc1OC	i	i	i	i	i	i
COC(=O)c1ccc(NC(=O)C[n+]2ccccc2)cc1	i	i	i	i	i	i
CC1OC2CC(=O)OC2C2=C1C(=O)c1c(O)cccc1C2=O (stereo unspecified)	50	i	i	i	16	i
CCCCCC(=O)N1C[C@H](O)[C@@H](n2cc(C3CC3)nn2)C[C@@H]1c1ccc(C)cc1	i	i	i	i	i	i
SMILES	CHRM1 antagonist	CHO-K1 Ca antag	M1 ag parental	M1 PAM	M1 ag	M1 PAM parental
CN1/C(=C\C=C2/SC(=S)N(CC(=O)O)C2=O)C(C)(C)c2ccccc21	37.0	i	30.5	i	130.5	i
S=C(NCc1ccco1)N1CCN(C(c2ccccc2)c2ccccc2)CC1	17.9	i	i	i	i	i
COC(=O)c1ccc(CSc2nnnn2C)o1	43	i	i	i	i	i
CCC1CCCCN1CCCNC(=O)CNC(=O)c1nn(-c2ccc(OC)c(Cl)c2)c(=O)c2ccccc12 (stereo unspecified)	49	i	i	i	i	i
COC1OC(CO)C(O)C(O)C1O (stereo unspecified)	i	i	i	i	i	i
Cc1ccc(Cl)cc1N1CCN(C(=O)CSc2nnc3n2C(C)(C)Cc2ccccc2-3)CC1	50	i	i	i	i	i
O=C(NCCCN1CCC(Cc2ccccc2)CC1)C1CCC(=O)N1C1CCCC1 (stereo unspecified)	i	i	i	i	i	i
Cc1nc(SCc2ccc(Cl)cc2)ncc1C(=O)O	i	i	21	i	i	i
O=C(NCc1ccccc1Cl)c1csc([C@@H]2C[C@H](O)[C@@H](CO)O2)n1	i	i	i	i	i	i
CCOC(=O)C(=C1Nc2ccccc2N1)n1c(-c2cccnc2)nc2ccccc21	nt	i	i	nt	nt	i
CC(=O)NC(c1ccccc1)c1nc(-c2cc3ccccc3o2)cs1 (stereo unspecified)	i	i	i	i	i	i
OC(COc1ccc(CNCCc2ccccc2F)cc1)CN1CCCCC1 (stereo unspecified)	38	i	i	i	i	i
CC(OC(=O)C1CC(=O)N(Cc2ccco2)C1)C(=O)Nc1cccc(C#N)c1 (stereo unspecified)	i	i	i	i	i	i
CC(C)c1ccc(C(C(C(=O)c2ccccc2)N2CCOCC2)N2CCOCC2)cc1 (stereo unspecified)	i	i	i	i	i	i
COc1ccc(C(=O)ON=C(C)c2nccs2)cc1	i	i	i	i	i	i
COc1ccc2oc(=O)c(C(=O)C[n+]3cccc(C)c3)cc2c1	32	i	i	i	i	i
Cc1csc(-c2ccc3cc(Cl)cc(Cl)c3n2)n1	i	i	i	i	i	i
NC(=O)c1ccc(NC(=O)c2ccc3c(c2)CCN3S(=O)(=O)c2ccccc2)cc1	i	26	i	i	i	i
OC[C@@H]1CN(Cc2ccncc2)C[C@H](n2cnc3c(NC4CCCC4)ncnc32)O1	i	i	i	i	i	i
Cc1c(N2C(=O)c3ccc(Br)cc3C2=O)c(=O)n(-c2ccccc2)n1C	74	i	i	i	i	i
COc1ccc(CN2CCN(C(=O)c3cc(-c4cccnc4)nc4ccc(Cl)cc34)CC2)c(OC)c1OC	58	i	i	i	i	i
COCCNc1nc(NCc2cc(-c3ccc(OC)cc3)no2)c2sccc2n1	i	i	i	i	i	i
COc1ccc(-n2nc(C(=O)NCc3ccco3)c3ccccc3c2=O)cc1	i	i	i	i	i	i
Cc1cccc(Cn2c(N3CCCCC3C)nc3c2c(=O)[nH]c(=O)n3C)c1 (stereo unspecified)	32.1	i	i	i	i	i
C[C@@H]1CCCCO[C@H](CN(C)S(=O)(=O)c2ccccc2)[C@@H](C)CN([C@H](C)CO)C(=O)c2cc(NC(=O)Cc3ccccc3)ccc2O1	i	i	i	i	i	i
NC(=O)c1cccnc1Oc1ccccc1	i	i	i	i	i	i
CC1CSC(N(C(=O)c2ccc(S(C)(=O)=O)cc2)c2ccc(Cl)cc2)=N1 (stereo unspecified)	i	i	15.8	i	i	i

Source: PubChem BioAssay
